Legend:
Experiment in all cases: PBM binding z-score (relative to random genomic background probes); higher = stronger binding; sequences stand for … in GC…GCGATTGACAGCGTAGAATGAAGG
[1] = system: PPARg:RXRa DBDmut IVT, anti-RXR (DBD mutation: RXRa K156A/R161A, NR concentration 270 nM, RXRa partner concentration 90 nM)
How it was run: (§1)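 Custom Agilent 4×180K protein-binding microarrays carried double-stranded probes, each with a 34-nt variable region. These regions held direct-repeat seeds, single-nucleotide variants, half-site ablations and random human genomic background sequences. Ligand-free nuclear receptor dimers were incubated on the arrays for 1 h, antibodies against each partner (one per run) detected binding, and scanned fluorescence was regression-normalized. Binding z-scores take the random background probes as reference.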

[2] = system: PPARg:RXRa IVT, anti-PPARg (NR concentration 270 nM, RXRa partner concentration 90 nM)
How it was run: as §1

[3] = system: PPARg DBDmut:RXRa IVT, anti-PPARg (DBD mutation: PPARg1 K132A/R137A, NR concentration 270 nM, RXRa partner concentration 90 nM)
How it was run: as §1

[4] = system: PPARg DBDmut IVT, anti-PPARg (DBD mutation: PPARg1 K132A/R137A, NR concentration 270 nM)
How it was run: as §1

[5] = system: PPARg homodimer (NR concentration 180 nM)
How it was run: as §1

[6] = system: PXR:RXRa (NR concentration 270 nM, RXRa partner concentration 90 nM)
How it was run: as §1

[7] = system: PXR homodimer (NR concentration 270 nM)
How it was run: as §1

[8] = system: RARa:RXR (NR concentration 270 nM, RXRa partner concentration 90 nM)
How it was run: as §1

[9] = system: RARa homodimer (NR concentration 270 nM)
How it was run: as §1

[10] = system: RARb:RXRa (NR concentration 270 nM, RXRa partner concentration 90 nM)
How it was run: as §1

Sequence	PBM binding z-score [1]	PBM binding z-score [2]	PBM binding z-score [3]	PBM binding z-score [4]	PBM binding z-score [5]	PBM binding z-score [6]	PBM binding z-score [7]	PBM binding z-score [8]	PBM binding z-score [9]	PBM binding z-score [10]
CCTACTGGGCTAAAAAGGTCATTGATGCCGATAA	2.24	2.86	-0.829	-0.574	2.32	4.35	1.23	4.77	0.346	3.82
AGTACAGGGTCACTAGGCCAGAGTAGGTACGAAT	3.37	5.52	0.92	0.785	2.13	3.07	0.0901	4.21	0.585	4.23
GGAACGAGGGCAAAGTTGATCGCATCTGTCGACG	3.98	4.13	-0.0459	-0.518	0.458	0.924	0.152	1.42	-0.502	2.32
ACTTACGGATCAACGAGGTTATAGCACGCGTATA	0.402	0.468	0.823	0.952	0.607	1.41	0.695	1.5	1.25	0.645
CATACAGGGTCAGCTAGGCCAGAGAAGGGACGGC	1.21	2.58	0.932	-0.117	1.9	2.24	0.0894	3.29	0.36	4.16
ACTAGCAGGCCAAGGGTCACTTAAGATTAGTCCG	1.3	3.66	0.182	-0.252	2.04	3.33	-0.0435	4.13	0.362	3.39
TCACGGAGGACACGAAAGGTCAGAGCTCGACATC	1.84	1.63	-0.581	-0.261	2.1	4.03	0.408	4.8	1.27	4.28
AGAATGAGGTTTTACGTAGATCAGGGAAGAAAGT	0.314	-0.118	0.643	0.771	0.322	0.0449	0.0851	0.000653	0.0667	-0.00199
CCTACTGGGCCATCAGGTCATTGACATCAACGTT	4.78	5.02	0.0284	0.33	1.3	1.67	0.415	2.15	0.278	2.09
CGTCCAAGGTCAATGCTGGGTCAGTGAAAGCATT	3.06	3.71	-0.934	-0.907	4.17	4.66	1.2	5.52	0.99	5.31
TATTGTAGATCAACAGGAGGTTAAGAAAGATCGA	0.634	1.7	1.31	1.13	0.72	0.93	0.0451	0.904	0.431	0.665
ACTCAAAGTTCAGGACGAGGTAACGTAAAGCACG	0.133	0.996	0.541	0.409	2.29	3.09	1.46	2.81	0.77	4.52
CGTCCAAGGTCAAGGTCCGTGAAAGAGACTCGAA	3.62	3.88	0.152	-0.702	2.49	3.69	0.711	4.47	0.5	5.29
CAAACTAGGTCACGAAAGGTCAAGGTCGAATGAC	8.73	9.06	5.16	2.59	5.42	6.88	3.03	7.71	3.81	5.62
ATCTCTAGGTAAAAATAGTTCAGTGAATGCAAAT	1.13	1.46	0.671	1.22	0.455	0.922	1.12	0.59	1.51	0.993
TTACCAAGGCGAGCTGAGGTCGTTGATCCAACTC	0.105	-0.00723	-0.484	-0.938	-0.375	1.71	0.0318	1.57	-0.628	0.286
AGAATGAGGTTATTAATATCAGGGAATTGCGGTC	2.96	2.52	1.52	0.456	0.953	1.27	0.447	1.32	0.74	1.18
ATCTCTAGGTAAAGATAGTTCAGTGAGTGCAAAT	2.29	1.9	0.931	0.67	0.928	3.93	11.4	0.596	0.987	0.924
ATCGAAGGGTCGAGGTGAGTATAGAGAAAGGGAA	-0.0932	1.19	0.848	0.0579	1.27	1.26	0.308	1.74	1.01	2.51
TATACAGGGTCAAAGTCCAGAGTACGAATGTCGA	2.42	4.52	3.19	3.67	3.98	4.6	1.31	5.3	2	4.42
CCTCGGAGGACAGAAGATCAGAGCTGTCCGCTTT	-0.304	-0.633	-2.13	-1.48	-0.0483	-0.636	-0.786	-0.512	-0.276	0.386
TCATATAGGTAAACAGGTGAGAGTCCGTAAGTTA	4.89	4.22	0.855	1.05	0.708	0.6	0.674	0.689	1.25	0.677
GATACAGGGTCAAGGCCAGCGTACGCGTATTGAT	2.09	3.85	0.49	-0.316	2.29	3.48	0.372	4.36	1.03	4.52
CAAAGTAGGTCACAGAGGTCAAAGTCCGTGCGTA	8.54	8.94	1.99	2.62	4.88	6.71	10.8	7.4	2.67	5.14
